Experimental data published in PubChem BioAssay AID504834 (National Center for Advancing Translational Sciences (NCATS), 2011).
Screen size: about 320,000 compounds; about 22,000 (6.9%) were called active. Inconclusive results (about 27%) are left out. The call rests on the fitted dose curve; in most records, active means well fitted inhibition curve with a large enough effect; inconclusive means small, poorly fitted or top-dose-only effect, or another doubt; inactive means no such curve, though single readings can be large or run the other way. The entries come from a sample that favours actives as a whole. Entries that show only a call come without a potency.

Assay: Primary qHTS for delayed death inhibitors of the malarial parasite plastid, 96 hour incubation
Conditions: P. falciparum luciferase reporter growth; series mostly up to 28.7 µM
In short: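 Infected RBCs, 2% Hct / 0.05% parasitemia final; luciferase-reporter P. falciparum; cpd 96 h, 37 C, 5% CO2; luciferase detection reagent; luminescence.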
Potency means the concentration at half of the fitted maximal effect.

| SMILES | Potency |
| --- | --- |
| O=C(CN1CCN(c2ccc(Cl)cc2)CC1)c1ccccc1 | inactive |
| COc1ccc([N+](=O)[O-])cc1N(CC(=O)Nc1ccccc1C(=O)N1CCOCC1)S(C)(=O)=O | inactive |
| COc1ccc(C2=NOC(Cn3nc(C(=O)NCc4ccc5c(c4)OCO5)cc3-c3ccccc3)C2)cc1 (stereo unspecified) | 10.4 µM (active) |
| CCN(C(=O)CSc1nnnn1-c1ccccc1OC)C1CCS(=O)(=O)C1 (stereo unspecified) | inactive |
| COc1ccc(/C=N\NC(=O)c2sc(N)nc2C)cc1OC | inactive |
| COc1ccc(C(CC(=O)Nc2ccc(C)cc2)NC(=O)C(F)(F)F)cc1 (stereo unspecified) | inactive |
| CCCOc1ccc(NC(=O)C2CCCNC2=O)cc1 (stereo unspecified) | inactive |
| COc1ccc(C(=O)OCC(=O)Nc2ccc3[nH]c(=O)[nH]c3c2)c(OC)c1OC | inactive |
| CCn1c(CC(=O)Nc2ccc(C)cc2)nnc1SCC(=O)Nc1nc(C)cs1 | inactive |
| CC(C)C(c1nnnn1C1CCCCC1)N1CCN(C(=O)c2ccco2)CC1 (stereo unspecified) | inactive |
| COc1ccc2[nH]c(C(=O)Nc3ccccc3Cl)cc2c1 | inactive |
| CC1(OC(=O)CCc2ccccc2)C(=O)C=C2C=C(c3ccc(C#N)cc3)N(CCc3ccccn3)C=C2C1=O (stereo unspecified) | 13.1 µM (active) |
| CCc1ccccc1NC(=O)NCCN1CCCCC1 | inactive |
| CSCC[C@H](NC(=O)N1CCn2c1nc1ccccc12)C(=O)NC1CCCCC1 | inactive |
| CCN1CCN(C(=O)N(Cc2ccc(Cl)cc2)S(=O)(=O)c2ccc(C)cc2)CC1 | inactive |
| Cc1cc(C)c(S(=O)(=O)c2cc(F)ccc2C)c(=O)[nH]1 | inactive |
| O=C(C1CCN(S(=O)(=O)c2ccc(Br)s2)CC1)N1CCN(C2CCCCC2)CC1 | 4.65 µM (active) |
| COc1ccccc1CCNC(=O)CN1C(=O)NC2(CCCC2)C1=O | inactive |
| COc1ccccc1-n1ccnc(SCC(=O)NC2CCCCC2)c1=O | inactive |
| O=C(Nc1ccc(Br)cc1)C1CCC(=O)N1Cc1ccccc1Cl (stereo unspecified) | 10.4 µM (active) |
| CCCc1c(C(=O)N/N=C(\C)CCc2ccc(OC)cc2)nnn1-c1nonc1N | inactive |
| O=C(O)c1ccccc1C(=O)Nc1ccccc1[N+](=O)[O-] | inactive |
| COc1ccc(C[C@H]2CN3C(=NC[C@H]3C)N2CCNC(=O)CCC2CCCCC2)cc1 | 6.57 µM (active) |
| CCN(CC(=O)Nc1cccc(S(N)(=O)=O)c1)Cc1nc2ccccc2c(=O)[nH]1 | inactive |
| COc1cccc(CNC(=O)c2nnn(CC(=O)Nc3cc(Cl)ccc3C)c2N)c1 | 3.7 µM (active) |
| Cc1nc(NC(=O)c2ccc3c(c2)OCCO3)ccc1Br | inactive |

| SMILES | Potency |
| --- | --- |
| CCN(CC(=O)Nc1ccc2c(c1)OCO2)S(=O)(=O)c1ccccc1 | inactive |
| Cc1ccc(CNC(=O)Cn2c(=O)c3sccc3n(Cc3cccc([N+](=O)[O-])c3)c2=O)cc1 | 8.28 µM (active) |
| COCc1ccc(C(=O)NC2CC(C)(C)Cc3c2cnn3-c2ccc(C)cc2)o1 (stereo unspecified) | inactive |
| Cc1ccc(-c2cc(C(=O)NN)n[nH]2)o1 | inactive |
| O=S(=O)(c1ccc(-c2ccno2)s1)N1CCCCC1 | inactive |
| O=C(CCC(=O)n1ncc2ccccc21)NCc1ccccc1Cl | inactive |
| NC(=O)CSc1nnc(NC(=O)c2ccc3ccccc3c2)s1 | inactive |
| Cc1ccc(S(=O)(=O)c2c[nH]c3ccc(C)cc3c2=O)cc1 | inactive |
| COC(=O)c1ccc(OC(=O)c2cnccn2)cc1 | inactive |
| O=C1CSc2ccc(S(=O)(=O)NCc3ccccc3)cc2N1 | inactive |
| COc1cc(N=Cc2c(O)c3ccccc3oc2=O)c(OC)cc1Cl | inactive |
| NC(=O)c1cc(S(=O)(=O)N2CCCC2)ccc1OCc1ccc(F)cc1 | inactive |
| Cc1ccc(CSc2ccc(S(=O)(=O)N3CCCCC3)cn2)cc1 | inactive |
| COc1ccc(C(=O)Nc2ccc(C3(C#N)CCCC3)cc2)cc1OC | inactive |
| CC(Sc1nnc(CNC(=O)c2ccccc2F)n1C)C(=O)Nc1nccs1 (stereo unspecified) | inactive |
| O=C(CCCN1C(=O)/C(=C/c2cccs2)SC1=S)Nc1ccc(O)cc1 | inactive |
| COc1cc2c(cc1OC)C(c1ccc(C)o1)CC(=O)N2 (stereo unspecified) | 13.1 µM (active) |
| COc1cc(NC(=O)N2CCOCC2)cc(OC)c1 | inactive |
| O=C(CN(C(=O)c1csnn1)c1ccc(Br)cc1)NC1CCCC1 | inactive |
| Cc1ccc(NC(=O)COC(=O)CNC(=O)c2ccc(Cl)cc2Cl)cc1S(=O)(=O)N1CCOCC1 | inactive |
| CCc1nc2sc3c(Cl)ncnc3c2c2c1CCCC2 | inactive |
| Cc1c(Cl)cccc1NC(=O)[C@@]1(CC(=O)O)CC(/C=C/c2ccccc2)=NO1 | inactive |
| CCC1(c2ccccc2)C(=O)NC(=O)N(C)C1=O (stereo unspecified) | 15.1 µM (active) |
| COc1ccc(CCNC(=O)CCNS(=O)(=O)c2cc(Br)cnc2N)cc1OC | inactive |
| O=C1Nc2cc(C(=O)N3CCN(c4ccc(F)cc4)CC3)ccc2NC1CSCc1cccc(F)c1 (stereo unspecified) | inactive |
| O=C(C1CCCN(S(=O)(=O)c2ccccc2)C1)N1CCN(c2ccc(F)cc2)CC1 (stereo unspecified) | inactive |

| SMILES | Potency |
| --- | --- |
| Cc1ccc2cccc(OCCCOc3ccccc3CO)c2n1 | inactive |
| CC1(C)CC(=O)C(N=Nc2c(F)cccc2F)=C(O)C1 | inactive |
| O=C(OCC1OC(Oc2ccc(O)cc2)C(O)C(O)C1O)c1ccccc1 (stereo unspecified) | inactive |
| COC(=O)CNS(=O)(=O)c1ccc(OC)cc1 | inactive |
| Cc1cccc(C)c1NC(=O)N1CC(C)OC(C)C1 (stereo unspecified) | inactive |
| CN(C)S(=O)(=O)c1ccc(NC(=O)N2CCOCC2)cc1 | inactive |
| CC(=O)c1ccc(N2CCN(C(=O)c3ccc(Cl)c(S(=O)(=O)NC4CC4)c3)CC2)c(F)c1 | inactive |
| O=C(NCc1ccccc1)c1ccc(CNc2c(N3CCCC3)c(=O)c2=O)cc1 | inactive |
| COC(=O)c1cn(C)c2ccc(S(=O)(=O)N3CC(C)CC(C)C3)cc2c1=O (stereo unspecified) | 3.7 µM (active) |
| Cc1ccc(/C=N/NC(=O)CNC(=O)COc2ccccc2)o1 | inactive |
| Cc1ccccc1N1CCN(CCCOc2ccc3c(C)cc(=O)oc3c2)CC1 | inactive |
| COC(=O)c1sc(NC(=S)NC(=O)c2ccc(C)cc2)nc1C | inactive |
| Cc1ccc2nc(-c3ccncc3)cc(C(=O)Nc3ccc4c(c3)OCCO4)c2c1 | inactive |
| CC(=O)Nc1ccc(NC(=O)CN2C(=O)COc3ccc(S(=O)(=O)N4CCCCC4)cc32)cc1 | inactive |
| CN(C)c1ccc(C=C2C(=O)OC3(CCCC3)OC2=O)cc1 | inactive |
| Cc1ccccc1-n1c(SCC(=O)NCc2cccs2)nnc1-c1ccncc1 | inactive |
| CC(=O)OCC(COC(C)=O)OC(C)=O | inactive |
| Cc1ccc(CN(Cc2cccnc2)C(=S)Nc2cccc(Cl)c2C)cc1 | inactive |
| CCC(CC)NC(=O)/C=C/c1cccc([N+](=O)[O-])c1 | inactive |
| CCOC(=O)c1[nH]c2ccc(OC)cc2c1NC(=O)N1CCOCC1 | 14.7 µM (active) |
| Cc1c(C)c2ccc(OCC(=O)N3CCC(C(=O)O)CC3)c(C)c2oc1=O | inactive |
| CC(=O)c1ccc2c(ccc3ccccc32)c1 | inactive |
| O=C(CSc1c2c(nc3ccc(Cl)cc13)CCCC2)NCc1ccco1 | 9.28 µM (active) |
| COc1ccc(-c2[nH]ncc2CN(C)Cc2c(C)n[nH]c2C)c(OC)c1 | inactive |
| CCOC(=O)C(C)n1cnc2c(nnn2-c2cccc(OC)c2)c1=O (stereo unspecified) | inactive |
| COc1ccc(N2C(=O)NC(NS(=O)(=O)c3ccc(Cl)cc3)(C(F)(F)F)C2=O)cc1 (stereo unspecified) | inactive |

| SMILES | Potency |
| --- | --- |
| C=CCn1cc(Cl)cc(C(=O)Nc2ccccc2)c1=O | inactive |
| CC(C)OCCCNc1ncnc2c1[nH]c1ccc(F)cc12 | 0.185 µM (active) |
| Cc1cc(NS(=O)(=O)c2ccccc2)no1 | inactive |
| Cc1ccc(-c2nc3c(cnn3-c3ccccc3)c(=O)o2)cc1 | inactive |
| Cc1c(C)n(Cc2ccc(Cl)cc2)c2ccc(C(=O)NCCCN3CCOCC3)cc12 | inactive |
| Cc1nn(Cc2ccccc2)c(C)c1C(=O)NCCCN1CCCC1=O | inactive |
| O=C(Nc1ccccc1-c1ccccc1)c1ccccc1[N+](=O)[O-] | inactive |
| CCCn1nc(C(=O)NNC(=O)CCOc2ccccc2OCC)c2ccccc2c1=O | inactive |
| COc1cccc(OC)c1C(=O)Nc1ccc2c(c1)n(C)c(=O)n2C | inactive |
| COc1ccc(CCNS(=O)(=O)c2cccc([N+](=O)[O-])c2)cc1 | inactive |
| CCCC(O)(CCC)C(=O)NN(C(=O)CCl)c1cccc(C)c1 | 1.04 µM (active) |
| Cc1cccc(OCC(=O)NCC(=O)N/N=C/c2ccc(N(C)C)cc2)c1 | 7.38 µM (active) |
| COc1ccc(C(=O)Nc2ccccc2C(=O)N/N=C/c2ccccc2OC)cc1 | inactive |
| CCOc1ccc(/C=C(/NC(=O)c2ccccc2)C(=O)NCCC(=O)O)cc1 | inactive |
| COC(=O)C1=C(c2ccc(F)cc2OCc2ccccc2)C[C@@H]2CC[C@H]1N2C(=O)NCc1ccc2[nH]ccc2c1 | 5.86 µM (active) |
| Cc1ccc(N(NC(=O)C(C)(C)O)C(=O)c2ccccc2)cc1C | inactive |
| O=C(COc1ccccc1)Nc1nonc1NC(=O)COc1ccccc1 | inactive |
| COc1cccc2cc(C(N)=O)/c(=N\NC(=O)c3ccccc3)oc12 | inactive |
| O=S(=O)(NCCS(=O)(=O)N1CCN(c2ccccc2)CC1)c1ccc(F)cc1 | inactive |
| O=S(=O)(Nc1cccc(-c2ccc(N3CCOCC3)nn2)c1)c1ccc(Cl)c(Cl)c1 | inactive |
| NC(=O)NC(=O)C(OC(=O)CCNS(=O)(=O)c1ccccc1)c1ccccc1 (stereo unspecified) | inactive |
| COc1ccc(CNC(=O)C(C)n2nc(C)c3c(C)n(-c4ccccc4)nc3c2=O)c(OC)c1 (stereo unspecified) | 10.4 µM (active) |
| Cc1cccc(-n2cc(CN3CCN(C(=O)c4ncn[nH]4)CC3)c(-c3cccc(F)c3)n2)c1 | inactive |
